# Laboratory results published in PubChem BioAssay (NCATS).
# Inconclusive results are not listed. Where a call stands in place of a potency, no number is given. Activity calls are given as the source filed them. Calls follow the shape of the dose curve; as a rule, active = well fitted curve in the direction sought with a large enough effect; inconclusive = small, poorly fitted or top-dose-only effect, or another doubt; inactive = no such curve, though single readings can be large; an effect the other way counts as inactive or inconclusive.
# Assays:
# [1] = target: Ubiquitin carboxyl-terminal hydrolase 1 (Homo sapiens) (UniProt O94782); assay: Inhibitors of USP1/UAF1: Pilot qHTS (AID 504865);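 also: rhodamine fluorescence freed from ubiquitin-rhodamine substrate followed over time; top concentration of the series differs between compounds; nearly all actives have a fitted effect of over 35% in size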
# Summary of the method: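 In 50mM HEPES pH 7.8 containing 0.5mM EDTA, 1mM TCEP, 0.1 mg/ml BSA and 0.01% Tween-20, 1nM USP1/UAF1 is exposed to compound for 15 min, then Ub-Rho (150nM final) is added and fluorescence is read over time.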
# AA1029 = assay: qHTS profiling for inhibitors of Plasmodium falciparum proliferation (AID 504749); also: nearly all actives have a fitted effect of over 60% in size; also: potency is read from the fitted curve at half-maximal effect; conditions: P. falciparum in erythrocytes, SYBR Green DNA, 72 h; series mostly up to 28.7 µM
# Summary of the method: (§1)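 P. falciparum-infected erythrocytes (0.3% parasitemia, 2.5% hematocrit final) were exposed to compounds for 72 h at 37 C in 5% CO2, then lysed with SYBR Green buffer overnight at room temperature; parasite DNA fluorescence was normalized to artemisinin and DMSO controls.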
# ATS95 = assay: as above; conditions: P. falciparum in erythrocytes, SYBR Green DNA, 72 h; series mostly up to 28.7 µM
# Summary of the method: as §1
# C2A = assay: as above; conditions: P. falciparum in erythrocytes, SYBR Green DNA, 72 h; series mostly up to 28.7 µM
# Summary of the method: as §1
# CP203 = assay: as above; conditions: P. falciparum in erythrocytes, SYBR Green DNA, 72 h; series mostly up to 28.7 µM
# Summary of the method: as §1
# CP211 = assay: as above; conditions: P. falciparum in erythrocytes, SYBR Green DNA, 72 h; series mostly up to 28.7 µM
# Summary of the method: as §1
# CP217 = assay: as above; conditions: P. falciparum in erythrocytes, SYBR Green DNA, 72 h; series mostly up to 28.7 µM
# Summary of the method: as §1
# CP238 = assay: as above; conditions: P. falciparum in erythrocytes, SYBR Green DNA, 72 h; series mostly up to 28.7 µM
# Summary of the method: as §1
# CP250 = assay: as above; conditions: P. falciparum in erythrocytes, SYBR Green DNA, 72 h; series mostly up to 28.7 µM
# Summary of the method: as §1
# CP252 = assay: as above; conditions: P. falciparum in erythrocytes, SYBR Green DNA, 72 h; series mostly up to 28.7 µM
# Summary of the method: as §1
# CP256 = assay: as above; conditions: P. falciparum in erythrocytes, SYBR Green DNA, 72 h; series mostly up to 28.7 µM
# Summary of the method: as §1
# CP265 = assay: as above; conditions: P. falciparum in erythrocytes, SYBR Green DNA, 72 h; series mostly up to 28.7 µM
# Summary of the method: as §1
# CP266 = assay: as above; conditions: P. falciparum in erythrocytes, SYBR Green DNA, 72 h; series mostly up to 28.7 µM
# Summary of the method: as §1
# CP329 = assay: as above; conditions: P. falciparum in erythrocytes, SYBR Green DNA, 72 h; series mostly up to 28.7 µM
# Summary of the method: as §1
# JCK = assay: as above; conditions: P. falciparum in erythrocytes, SYBR Green DNA, 72 h; series mostly up to 28.7 µM
# Summary of the method: as §1
# PAD = assay: as above; conditions: P. falciparum in erythrocytes, SYBR Green DNA, 72 h; series mostly up to 28.7 µM
# Summary of the method: as §1
# PC15 = assay: as above; conditions: P. falciparum in erythrocytes, SYBR Green DNA, 72 h; series mostly up to 28.7 µM
# Summary of the method: as §1
# PC26 = assay: as above; conditions: P. falciparum in erythrocytes, SYBR Green DNA, 72 h; series mostly up to 28.7 µM
# Summary of the method: as §1
# SC27B = assay: as above; conditions: P. falciparum in erythrocytes, SYBR Green DNA, 72 h; series mostly up to 28.7 µM
# Summary of the method: as §1
# [2] = qHTS Assay for Identification of Small Molecule Antagonists for Thrombopoietin (TPO) Signaling Pathway (AID 918); conditions: TPO-dependent cell signaling reporter, antagonist mode; also: potency is read from the fitted curve at half-maximal effect; nearly all actives have a fitted effect of over 60% in size
# Summary of the method: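 First, Ba/F3 reporter cells expressing human TPO receptor were held overnight without IL-3. Next, compound and 26 pM TPO were added. After 24 hrs incubation at 37 C, luciferase luminescence under the Glycoprotein IIb promoter was recorded.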
# Sequence of Ubiquitin carboxyl-terminal hydrolase 1 (Homo sapiens) (O94782 whole entry, looked up): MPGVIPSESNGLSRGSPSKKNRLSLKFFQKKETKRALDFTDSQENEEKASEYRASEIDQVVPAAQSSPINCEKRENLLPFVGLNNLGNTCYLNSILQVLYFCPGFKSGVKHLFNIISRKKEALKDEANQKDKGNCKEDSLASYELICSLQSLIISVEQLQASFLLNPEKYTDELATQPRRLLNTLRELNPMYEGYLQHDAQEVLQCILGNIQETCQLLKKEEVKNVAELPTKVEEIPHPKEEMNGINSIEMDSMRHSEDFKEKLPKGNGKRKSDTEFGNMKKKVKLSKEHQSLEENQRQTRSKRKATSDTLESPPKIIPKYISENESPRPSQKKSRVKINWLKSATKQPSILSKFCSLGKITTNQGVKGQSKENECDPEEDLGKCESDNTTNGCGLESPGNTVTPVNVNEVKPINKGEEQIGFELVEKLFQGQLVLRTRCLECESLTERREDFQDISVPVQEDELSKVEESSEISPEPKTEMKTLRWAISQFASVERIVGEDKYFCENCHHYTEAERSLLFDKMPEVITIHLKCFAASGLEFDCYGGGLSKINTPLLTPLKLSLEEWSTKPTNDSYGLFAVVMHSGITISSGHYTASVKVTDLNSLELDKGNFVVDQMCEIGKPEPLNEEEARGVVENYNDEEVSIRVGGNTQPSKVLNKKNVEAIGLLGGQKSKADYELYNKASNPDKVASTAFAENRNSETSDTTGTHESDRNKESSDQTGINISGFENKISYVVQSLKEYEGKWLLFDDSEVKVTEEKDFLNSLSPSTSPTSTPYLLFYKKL
smiles,measurement,setting,value
OC[C@H](S)CS,Potency,[1],inactive
same,Potency,AA1029,10 µM (active)
same,Potency,ATS95,12.6 µM (active)
same,Potency,C2A,inactive
same,Potency,CP203,inactive
same,Potency,CP211,inactive
same,Potency,CP217,inactive
same,Potency,CP238,inactive
same,Potency,CP250,inactive
same,Potency,CP252,inactive
same,Potency,CP256,inactive
same,Potency,CP265,inactive
same,Potency,CP266,inactive
same,Potency,CP329,inactive
same,Potency,JCK,10 µM (active)
same,Potency,PAD,inactive
same,Potency,PC15,3.16 µM (active)
same,Potency,PC26,inactive
same,Potency,SC27B,inactive
C[N+]1(C)[C@@H]2CC(OC(=O)[C@@H](CO)c3ccccc3)C[C@@H]1[C@H]1O[C@H]12 (stereo not given in full),Potency,[1],inactive
same,Potency,AA1029,inactive
same,Potency,C2A,inactive
same,Potency,CP203,inactive
same,Potency,CP211,inactive
same,Potency,CP217,inactive
same,Potency,CP238,inactive
same,Potency,CP250,inactive
same,Potency,CP252,inactive
same,Potency,CP256,inactive
same,Potency,CP265,inactive
same,Potency,CP266,inactive
same,Potency,CP329,inactive
same,Potency,JCK,inactive
same,Potency,PAD,inactive
same,Potency,PC15,inactive
same,Potency,PC26,inactive
same,Potency,SC27B,inactive
Cc1nnc(SCC2=C(C(=O)O)N3C(=O)[C@@H](NC(=O)Cn4cnnn4)[C@@H]3SC2)s1,Potency,[1],inactive
C(=C/c1ccccc1)/CN1CCN(C(c2ccccc2)c2ccccc2)CC1,Potency,[1],inactive
same,Potency,AA1029,inactive
same,Potency,ATS95,inactive
same,Potency,C2A,inactive
same,Potency,CP203,inactive
same,Potency,CP211,inactive
same,Potency,CP217,inactive
same,Potency,CP238,inactive
same,Potency,CP250,inactive
same,Potency,CP252,inactive
same,Potency,CP256,inactive
same,Potency,CP265,inactive
same,Potency,CP266,inactive
same,Potency,CP329,inactive
same,Potency,JCK,inactive
same,Potency,PAD,inactive
same,Potency,PC15,inactive
same,Potency,PC26,inactive
same,Potency,SC27B,inactive
N[C@H](COP(=O)(O)O)C(=O)O,Potency,[1],inactive
same,Potency,AA1029,inactive
same,Potency,ATS95,inactive
same,Potency,C2A,inactive
same,Potency,CP203,inactive
same,Potency,CP211,inactive
same,Potency,CP217,inactive
same,Potency,CP238,inactive
same,Potency,CP250,inactive
same,Potency,CP252,inactive
same,Potency,CP256,inactive
same,Potency,CP265,inactive
same,Potency,CP266,inactive
same,Potency,CP329,inactive
same,Potency,JCK,inactive
same,Potency,PAD,inactive
same,Potency,PC15,inactive
same,Potency,PC26,inactive
same,Potency,SC27B,inactive
CC(=O)N1CCN(c2ccc(OC[C@@H]3CO[C@@](Cn4ccnc4)(c4ccc(Cl)cc4Cl)O3)cc2)CC1,Potency,AA1029,inactive
same,Potency,ATS95,inactive
same,Potency,C2A,inactive
same,Potency,CP211,inactive
same,Potency,CP217,inactive
same,Potency,CP238,inactive
same,Potency,CP250,inactive
same,Potency,CP252,inactive
same,Potency,CP256,inactive
same,Potency,CP265,inactive
same,Potency,CP329,inactive
same,Potency,JCK,inactive
same,Potency,PAD,inactive
same,Potency,SC27B,inactive
O=C1O/C(=C\Br)CC[C@@H]1c1cccc2ccccc12,Potency,[2],10 µM (active)
Oc1ccc([C@@H]2CNCc3sccc32)cc1O,Potency,[2],12.6 µM (active)
CN(C)C(=O)/N=N\C(=O)N(C)C,Potency,[2],10 µM (active)
CSC(N)=NCCC[C@@H](N)C(=O)O,Potency,[2],3.16 µM (active)
CC(C)[C@H]1C(=O)C(C(N)=O)=C(O)[C@]2(O)C(=O)C3=C(O)c4c(O)ccc(N(C)C)c4C[C@H]3C[C@@H]12,Potency,[2],2.51 µM (active)
